HT1080-NT tox: qHTS for induction of synthetic lethality in tumor cells producing 2HG: qHTS for the HT-1080-NT fibrosarcoma cell line. HT-1080-NT fibrosarcoma viability, CellTiter-Glo ATP luminescence, 48 h. Potency, µM (doses to about 46.1 µM), inactives show at the top dose activity, negative = less viability, most hits filed as cytotoxic. 1.6% of 360,000 active. AID 686970, 2013;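 note: NT is the 2HG producing partner of a matched IDH1 knockdown line; 0% = DMSO-treated cells and -100% = media-only wells without cells; nearly all actives have a fitted effect of over 55% in size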
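Luminescent CellTiter-Glo readout after 48 hours of compound exposure at 37 degrees C defined viability of HT-1080-NT cells. Activity was normalized to DMSO wells and cell-free media wells; concentration-response curves were fitted and assigned curve classes.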
KB-V1 MDR tox: qHTS assay for MDR1-selective chemotherapeutics: Primary screen using the drug-selected MDR subline cells KB-V1. 3.4% of 400,000 active. Potency, µM (doses to about 46.1 µM), hits mostly cytotoxic. KB-V1 MDR cells viability, CellTiter-Glo, 72 h. AID 1347076, 2019; note: nearly all actives have a fitted effect of over 60% in size
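Drug-selected KB-V1 cells, grown in DMEM lacking phenol red with 10% FBS, receive compound titrations; after three days at 37 degrees C, surviving cell ATP is quantified by CellTiter-Glo luminescence and responses normalized and curve-fitted.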
HT1080 IDH1KD tx: qHTS for induction of synthetic lethality in tumor cells producing 2HG: qHTS for the HT-1080-IDH1KD cell line | AID 686971, 2013 | Potency, µM (top dose mostly 46.1 µM), without a hit: at the top dose activity, negative = toxicity, hits mostly cytotoxic | HT-1080 IDH1 knockdown viability, ATP luminescence, 48 h | 2% of 360,000 active;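 note: 0% = DMSO wells and -100% = cell-free medium wells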
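Using the IDH1-knockdown HT-1080 line run in the same batch and compound series as the NT line, viability after 48 h at 37 °C was determined by CellTiter-Glo luminescence and expressed as % activity.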
KB-3-1 cytotox: qHTS assay for MDR1-selective chemotherapeutics: Primary screen using the parental adenocarcinoma cell KB-3-1; KB-3-1 viability, CellTiter-Glo ATP luminescence, 72 h; 1.4% of 400,000 active; Potency, µM (titrated, usually from 46.1 µM), usual class: cytotoxic; note: nearly all actives have a fitted effect of over 60% in size
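Cytotoxicity in the drug-sensitive parental line KB-3-1 was scored as loss of CellTiter-Glo luminescence following 72 h incubation with compound. Values come from curve fitting of normalized concentration-response data.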
Starred values were filed as active, the others as inactive; i = inactive; ? = inconclusive; . = no result shown; ! = a repeat was not active; [ ] = dose if it differs, or a comment. Compounds with a hit are over-represented: about 5.7% of the library has one in this group of screens. Calls come from the whole dose curve; as a rule, active = well fitted curve in the direction sought with a large enough effect; inconclusive = small, poorly fitted or top-dose-only effect, or another doubt; inactive = no such curve, though single readings can be large; an effect the other way counts as inactive or inconclusive. Unless noted, % is set by controls: 0 for no effect and ±100 for the full control effect; potency is the fitted concentration of half-maximal effect.

SMILES | HT1080-NT tox | KB-V1 MDR tox | HT1080 IDH1KD tx | KB-3-1 cytotox
Cc1nnnn1/C(=C\c1ccccc1)C(=O)OCC(=O)NC(C)(C)C | -21% | i | ? | i
O=C(NCCOc1cccc(Cl)c1Cl)c1cc(-n2cnnc2)ccc1Cl | -26% | i | -21% | i
CC(O)(c1ccc(F)c(F)c1)c1nc(-c2ccc(Cl)cc2)cs1 (stereo unspecified) | ? | i | 23µM* | i
CC(=O)Nc1cccc(-c2ccnc3c2CC(C)(C(=O)NCCc2ccccc2)O3)c1 (stereo unspecified) | ? | ? | ? | 4.1µM*
O=C(NCCc1ccco1)C(=O)NCC1OCCCN1S(=O)(=O)c1ccc(F)cc1 (stereo unspecified) | -3% | i | -1% | i
COc1ccc(CC(=O)Nc2ccc(OC)nc2)cc1 | 17% | i | 16% | i
Cc1cc(C)c(C#N)c(SCc2cn3c(C)cccc3n2)n1 | 7% | 18µM* | 1% | i
COc1ccc(Nc2nc(N3CCCCC3)c3ccccc3n2)cc1 | -25% | 21µM* | ? | ?
Cc1cccc(N/N=C(\C(N)=O)C2=NC(C)(C)Cc3ccccc32)c1 | ? | 23µM* | ? | 16µM*
C[C@H]1CN([C@@H](C)CO)C(=O)Cc2cc(NC(=O)Nc3ccccc3)ccc2O[C@H]1CN(C)Cc1ccccc1 | -24% | i | ? | ?
COCCn1c(C)cc(C(=O)COc2ccc(C)nc2[N+](=O)[O-])c1C | -1% | i | 0% | i
NC(c1ccccc1)c1csc(NC(=O)Nc2cccc(Cl)c2)n1 (stereo unspecified) | 21µM* | i | 16µM* | i
CCNC(=O)NC(=O)CSc1nc2ccccc2n1CC(C)C | 5% | 2.9µM* | 8% | i
Cc1c(C#N)c(NC(=O)CCl)n(Cc2ccccc2)c1C | ? | ? | 1.6µM* | 10µM*
COc1ccc(C(=O)Oc2c(Sc3ccc(C)cc3)c(C)nn2C(C)(C)C)c(OC)c1 | . | i | . | i
CC(C)(C)C(=O)/C(=C/c1ccc(Cl)cc1)n1cncn1 | 16µM* | ? | -22% | ?
COc1ccc(CNc2nc3ccccc3n2Cc2ccc(Cl)cc2)cc1OC | 21µM* | i | 16µM* | i
CCN1CCN(Cc2ccc(NC(=O)c3cc(NC(=O)c4ccc5n[nH]nc5c4)cc(OC)c3)cc2C(F)(F)F)CC1 | 1% | i | 11% | i
O=C1NC(=Nc2ccccc2)S/C1=C\c1cccn1-c1ccccc1 | ? | 4.6µM* | ? | 5.2µM*
Cc1ccc2c(C)nc(Nc3nc(CSc4nc5ccccc5[nH]4)cc(=O)[nH]3)nc2c1 | 18µM* | ? | 11µM* | i
Cc1ccccc1OCC(O)CNC1CCC(NCC(O)COc2ccccc2C)CC1 (stereo unspecified) | 2.9µM* | 18µM* | 2.3µM* | 3.3µM*
C=CC(=O)N1CCC[C@@H](n2nc(-c3ccc(Oc4ccccc4)cc3)c3c(N)ncnc32)C1 | . | 22µM* | . | ?
C=CCn1c(SCC(=O)Nc2cccnc2Cl)nnc1-c1ccc(Cl)cc1 | 7% | 5.2µM* | 0% | i
COC(=O)c1c(-c2ccccc2)csc1NC(=O)c1c(-c2ccccc2)noc1C | -4% | 5.8µM* | ? | i
CCOc1ccc(NC(=O)c2ccccc2NC(=O)CN(C)CC(=O)Nc2ccc(C)cc2)cc1 | -4% | i | -14% | i
SMILES | HT1080-NT tox | KB-V1 MDR tox | HT1080 IDH1KD tx | KB-3-1 cytotox
COCCn1c(SCC(=O)Nc2ccc(S(=O)(=O)N3CCOCC3)cc2)nc2ccccc21 | 10% | 5.2µM* | 6% | i
Cn1c(SCc2c(Cl)cccc2Cl)nnc1-c1cccs1 | ? | 18µM* | 18% | i
COc1ccc(N=C2NC(=O)/C(=C\c3ccco3)S2)cc1 | -1% | i | -4% | i
CCCn1c(O)c(N=NC(=O)c2ccco2)c2ccccc21 | 20% | 2.6µM* | 15% | ?
CCNC(=O)c1cnc2sc(N3CCC(C)CC3)nn2c1=O | . | i | . | i
COc1ccc(-c2cc(C(=O)N3CCN(c4ccccc4)CC3)no2)cc1 | -20% | 21µM*! | ? | ?
COc1ccc(OC)c(NC(=O)CSc2nnc(-c3ccncc3)s2)c1 | -8% | . | 1% | .
Cc1ccc(NC(=O)Cn2c(=O)n(-c3ccc(CC(=O)NCC4CCCO4)cc3)c(=O)c3ccccc32)cc1 (stereo unspecified) | . | ? | . | i
Cc1ccc(N2C(N)=C(C#N)C(c3cccnc3)C3=C2CCCC3=O)cc1 (stereo unspecified) | 3% | i | -1% | ?
Cc1cccc(NC(=O)c2ccc(NCC3CCCO3)c([N+](=O)[O-])c2)c1 (stereo unspecified) | 18% | 4.1µM* | 16% | i
COc1ccccc1C(=O)NC1(C(F)(F)F)C(=O)Nc2c1c(=O)[nH]c(=O)n2-c1ccc(F)cc1 (stereo unspecified) | . | i | . | i
O=C(O)CN1C(=O)C=CC1=O | 15% | i | 4% | i
CCOC(=O)c1c(Nc2ccc(C)cc2)nnc(-c2ccccc2)c1-c1ccccc1 | . | 23µM* | . | i
CN(C)c1ccc(C2=Cc3ccccc3C2)cc1 | . | i | . | ?
CCc1cc(C(=O)/C=C/c2cc3c(cc2C)OCCO3)c(O)cc1O | ? | . | -66% | .
CCN(Cc1ccccc1)S(=O)(=O)CCNC(=O)c1ccccc1 | 5% | 21µM* | 4% | i
COCCNC(=O)[C@@H]1CCCN1C(=O)C1CCN(S(=O)(=O)c2ccc(C)cc2)CC1 | 11% | i | -2% | i
OC(COc1ccc(CNCCc2ccc(C(F)(F)F)cc2)cc1)CN1CCCCC1 (stereo unspecified) | 23µM* | ? | 23µM* | ?
Cc1nc(SCC(=O)O)c2oc3ccccc3c2n1 | -3% | i | -18% | i
C#CCn1c(=NC(=O)c2ccc(S(=O)(=O)N3CCc4ccccc4C3)cc2)sc2cc(S(N)(=O)=O)ccc21 | 5.2µM* | ? | 8.2µM* | ?
COc1nc(OC)nc(N2CCC(C(=O)NCc3cccs3)CC2)n1 | -8% | 18µM* | -11% | i
CC(C)Cn1nc(C(=O)Nc2cccc(S(=O)(=O)N3CCCC3)c2)c2ccccc2c1=O | 0% | 4.6µM* | -4% | i
CCCCCC(O)(c1ccc(OC)cc1)C(CN1CCOCC1)c1ccccc1 (stereo unspecified) | ? | 13µM* | ? | ?
Cn1nnc2c(N3CCN(Cc4ccccc4)CC3)ncnc21 | 2% | . | 14% | .
COc1cc(C(=O)NC2CCCC2)c(Br)c(OC)c1OC | 2% | i | 15% | i
CCN(CC)S(=O)(=O)c1ccc(-c2cn3ccccc3n2)cc1 | -5% | ? | -3% | i
CCOC(=O)N1CCN(Cc2nc(-c3ccc(OC)cc3)no2)CC1 | 3% | 8.2µM* | 2% | i

Screens from PubChem BioAssay.
